PubChem BioAssay AID485344 (National Center for Advancing Translational Sciences (NCATS), 2010)
About 6,900 (2%) of roughly 340,000 compounds were called active. Rule as the data show it: active = inhibition above about 30%; inactive = below that, where a call was filed. This excerpt belongs to a sample that is enriched for actives.
Also: 0% is about no effect.

These molecules were tested against D(2) dopamine receptor (Homo sapiens) (UniProt P14416) (assay: HTS Assay for Allosteric Antagonists of the Human D2 Dopamine Receptor: Primary Screen for Antagonists). Conditions: HEK293 TREx D2 cells, calcium flux, dopamine EC80; at 10 µM; hits give high values.
D(2) dopamine receptor (Homo sapiens), sequence (P14416 whole entry, looked up): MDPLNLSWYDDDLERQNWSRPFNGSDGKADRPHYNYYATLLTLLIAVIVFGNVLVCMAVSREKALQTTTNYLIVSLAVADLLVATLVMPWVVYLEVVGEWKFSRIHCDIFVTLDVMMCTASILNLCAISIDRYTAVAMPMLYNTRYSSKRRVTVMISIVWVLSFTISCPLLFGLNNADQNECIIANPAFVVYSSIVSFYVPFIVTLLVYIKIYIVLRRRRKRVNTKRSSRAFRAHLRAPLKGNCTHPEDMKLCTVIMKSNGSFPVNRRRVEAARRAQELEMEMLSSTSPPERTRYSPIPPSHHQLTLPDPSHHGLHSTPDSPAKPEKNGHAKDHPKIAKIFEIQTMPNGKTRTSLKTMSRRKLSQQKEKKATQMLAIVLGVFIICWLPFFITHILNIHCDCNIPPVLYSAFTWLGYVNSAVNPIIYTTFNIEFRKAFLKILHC
Outline: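 Cells plated overnight at 30 C with tetracycline; no-wash calcium dye, 30–90 min RT; 10 s baseline; compound pinned; 180 s read; EC80 dopamine added; another 180 s read.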
In the case of O=C1c2ccccc2S(=O)(=O)N1CC(O)Cn1c2ccccc2c2ccccc21 (stereo unspecified), the inhibition was 26.9% (inactive).
For CC(=O)c1c(C)c[nH]c1C, the inhibition was 31.1% (active).
In the case of N#Cc1ccc(CN2CCN(CC(=O)Nc3ccccc3C(=O)NC3CC3)CC2)cc1, the inhibition was 4.29% (inactive).
With O=C(OCc1cc(=O)n2ccsc2n1)C1(c2ccc(Cl)cc2)CC1 the inhibition was 29.3% (inactive).
CCN(C(=O)CN1C(=O)/C(=C/c2ccc(F)cc2)SC1=S)C1CCS(=O)(=O)C1 (stereo unspecified) was tested, and the inhibition was -6.17% (inactive).
For Cc1ccc(OCCNC(=O)CN2C(=O)NC3(CCCC3)C2=O)cc1, the inhibition was 1.97% (inactive).
In the case of CCOC(=O)N1CCN(Cc2nc3cc(NC(=O)CC)ccc3n2CC)CC1, the inhibition was 3.26% (inactive).
With CCOC(=O)c1sc2nc(SC)nc(-c3ccccc3)c2c1N the inhibition was 30.8% (active).
For CCn1c(SCC(=O)NNC(=O)c2ccc(OC)cc2)nnc1C(C)C, the inhibition was -19.3% (inactive).
For CC(=O)C[C@@H](O)CC(=O)[C@H]1OC(=O)CCCCCCc2ccccc21, the inhibition was 3.89% (inactive).
O=C(N[C@@H](Cc1ccccc1)C(=O)OCc1ccccc1)c1nc[nH]c1C(=O)N[C@@H](Cc1ccccc1)C(=O)OCc1ccccc1 was tested, and the inhibition was 13.9% (inactive).
CC(=O)Nc1cccc(C(=O)OCC(=O)c2ccc3c(c2)OCO3)c1 was tested, and the inhibition was 13.5% (inactive).
CC(C)[C@@H](NC(=O)OC(C)(C)C)C(=O)NCC1CCC(C(=O)N[C@@H](Cc2ccccc2)C(=O)O)CC1 (stereo partly specified) was tested, and the inhibition was 31.8% (active).
For CC(C)CNC(=O)c1cc(-c2ccc(Br)cc2)on1, the inhibition was -7.31% (inactive).
In the case of COc1c(O)cc2oc(-c3ccc(O)c(O)c3)cc(=O)c2c1O, the inhibition was 36.2% (active).
For CC(C)CN(C(=O)c1ccc2c(c1)OCO2)C1CCS(=O)(=O)C1 (stereo unspecified), the inhibition was -6.59% (inactive).
In the case of COc1ccc(Cc2nnnn2CC(=O)O)cc1, the inhibition was 35.2% (active).
In the case of O=C(CSc1nnc(COc2ccc(Cl)cc2)n1Cc1ccco1)N1CCNC1=O, the inhibition was 0.458% (inactive).
For COc1c(O)ccc2c1CN1CCc3cc4c(cc3C1C2)OCO4 (stereo unspecified), the inhibition was 74.1% (active).
With O=C(CN1CCCCC1)NC(=O)Nc1ccccc1F the inhibition was -3.1% (inactive).
In the case of COc1ccc(Cn2nnc3c(=O)[nH]c(C4CCN(C(=O)c5ccccc5Cl)CC4)nc32)cc1, the inhibition was 5.81% (inactive).
In the case of CN(C)CCN(C(=O)CN1C(=O)c2ccccc2C1=O)c1nc2cc3c(cc2s1)OCCO3, the inhibition was 12.4% (inactive).
Clc1ccc(C[n+]2cc(-c3ccccc3)n3c2CCC3)cc1 was tested, and the inhibition was -18.7% (inactive).
In the case of CCOc1ncccc1C(=O)OCC(=O)c1c[nH]c2ccccc12, the inhibition was 12.3% (inactive).
In the case of Cn1c(N)c(C(=O)COC(=O)COc2ccc(Cl)cc2)c(=O)n(C)c1=O, the inhibition was 20.2% (inactive).
Cc1[nH]c2ccccc2c1C(=O)C(C)Sc1nnc(C2CC2)o1 (stereo unspecified) was tested, and the inhibition was -40.9% (inactive).
With O=S(=O)(c1ccccc1)c1nc(-c2ccccc2)oc1NCCCN1CCOCC1 the inhibition was 47.7% (active).
For O=C(OCC(=O)N1CCc2ccccc21)C1CCCN1S(=O)(=O)c1ccc(Cl)cc1 (stereo unspecified), the inhibition was -11.4% (inactive).
With O=C(COC(=O)C1CC2CCCC(C1)C2=O)NC(=O)c1ccccc1 (stereo unspecified) the inhibition was -17.3% (inactive).
Cc1cccc(-n2c(C)cc(/C=N\NC(=O)c3cccs3)c2C)c1 was tested, and the inhibition was 2.76% (inactive).
In the case of COc1cccc(OCCCN2CCCCCC2)c1, the inhibition was -12.6% (inactive).
With Cc1ccc(-c2cc(C(=O)NC3CCN(Cc4ccccc4)CC3)c3ccccc3n2)cc1 the inhibition was -27.8% (inactive).
With COc1ccc(S(=O)(=O)N2CCN(CC(=O)NCC3(N4CCOCC4)CCCCC3)CC2)cc1 the inhibition was -1.88% (inactive).
N#Cc1cccc(NC(=O)COC(=O)c2ccccc2C(=O)c2ccc(Cl)c([N+](=O)[O-])c2)c1 was tested, and the inhibition was 7.92% (inactive).
For O=C(NCCc1ccc(F)cc1)c1ccc2nccnc2c1, the inhibition was -19% (inactive).
O=C(c1ccc(Br)o1)N1CCN(CCOc2ccccc2)CC1 was tested, and the inhibition was 86.3% (active).
With O=C(CCc1nnc(CCCCc2ccccc2)o1)NC(c1cccnc1)C(F)(F)F (stereo unspecified) the inhibition was 32.7% (active).
With COc1ccccc1-c1sc2ccccc2c1-c1ccc(Br)nc1 the inhibition was 7.5% (inactive).
C/C=C/c1ccc(OCC(O)CN2CCCCCCC2)c(OC)c1 (stereo unspecified) was tested, and the inhibition was -10.5% (inactive).
In the case of COc1ccccc1C(CNC(=O)c1ccc(C)c(S(=O)(=O)N2CCCCC2)c1)N(C)C (stereo unspecified), the inhibition was 8.09% (inactive).
For CCOCc1c(C(=O)N2CCN(Cc3ccc(Br)s3)CC2)oc2ccccc12, the inhibition was 32.1% (active).
CCCCN(C(=O)C1=NN(c2cc(C)ccc2C)C(=O)CC1)c1c(N)n(CCC)c(=O)[nH]c1=O was tested, and the inhibition was -7.61% (inactive).
For O=C(NCCS(=O)(=O)N1CCN(c2ccccc2)CC1)c1ccco1, the inhibition was 9.95% (inactive).
For Cc1nn(Cc2ccccc2)c(C)c1C(=O)NCCCN1CCCC1=O, the inhibition was 0.482% (inactive).
For CSCCC(NC(=O)COc1ccccc1)C(=O)N(C)CC(=O)Nc1ccc(C)cc1 (stereo unspecified), the inhibition was -24.9% (inactive).
NS(=O)(=O)c1ccc(NC(=O)COC(=O)c2ccco2)cc1 was tested, and the inhibition was 38.5% (active).
CC(=O)c1c(C)[nH]c(C(=O)COc2ccc3c(C)cc(=O)oc3c2)c1C was tested, and the inhibition was 1.65% (inactive).
With CC(=O)c1cnc(-c2ccccc2)s1 the inhibition was -11.4% (inactive).
In the case of CC(C)c1csc(CN2CCC(CO)(Cc3ccccc3)CC2)n1, the inhibition was 0.256% (inactive).
COc1ccc(NC(=O)CN(C)C(=O)c2cccc(S(=O)(=O)N3CCN(c4ccccc4)CC3)c2)cc1 was tested, and the inhibition was -9.07% (inactive).
For O=C(NC1CCCCC1)c1cc(C2CC2)on1, the inhibition was -9.03% (inactive).
In the case of Cc1ccc(S(=O)(=O)N2CCN(c3ccccc3)CC2)cc1C, the inhibition was 26.6% (inactive).
With COCCN1C(=O)c2oc3c(C)cc(C)cc3c(=O)c2C1c1cccc(O)c1 (stereo unspecified) the inhibition was 8.13% (inactive).
For COc1ccccc1C(CNC(=O)c1cccc(S(=O)(=O)Nc2ccc(F)cc2)c1)N(C)C (stereo unspecified), the inhibition was -19.6% (inactive).
In the case of C#CCOCCOCCOCCNc1nc(N2CCN(C(=O)CCCCCCCCCCNC(=O)Cn3cc(CCCCCN)nn3)CC2)nc(N2CCN(C(=O)CCCCCCCCCCNC(=O)[C@H](CO)n3cc(CCCSC)nn3)CC2)n1, the inhibition was 1.73% (inactive).
For C[C@H](NC(=O)c1ccccc1)C(=O)OCC(=O)c1c[nH]c2ccccc12, the inhibition was -14% (inactive).
For O=C(COC(=O)c1ccc(O)cc1O)NNC(=O)c1cccs1, the inhibition was 13.6% (inactive).
With COc1ccccc1NC(=O)CSc1nnc(C)n1CC1CCCO1 (stereo unspecified) the inhibition was -14.5% (inactive).
With CC(=O)Nc1cccc(/C(C)=N/NC(=O)c2c(-c3ccccc3Cl)noc2C)c1 the inhibition was -13% (inactive).
For OCC[C@H]1C[C@H](O)[C@@H](O)[C@]2(CCc3ccccc3O2)O1, the inhibition was 4.64% (inactive).
With COCCN(CCOC)C(=S)Nc1ccccc1Cl the inhibition was 3.22% (inactive).
